These results are taken from PubChem BioAssay (NCATS).

Assay [1] deals with Mitogen-activated protein kinase 10 (Mus musculus) (UniProt Q61831). The assay can be described thus: JNK3 AlphaScreen Assay (AID 530; active means well fitted curve in either direction with a large enough effect, not every such curve was filed as active;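 further: kinase came from lysate of stimulated human HepG2 cells; signal reports phosphorylation of biotinylated GST-cJun 1-79 at Ser73 with 10 µM ATP; series mostly up to about 57 µM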). A digest of the protocol: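 HepG2 lysate (IL-1b/TNFa pre-activated) + biotin-GST-cJun 1-79 + anti-pSer73 cJun; cpd titration, 15 min RT; ATP 10 uM start; Tris pH 7.6, MgCl2, DTT, vanadate; beads in EDTA buffer; AlphaScreen.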
Assay [2] concerns the target 3',5'-cyclic-AMP phosphodiesterase 4B (Homo sapiens) (UniProt Q07343). The assay can be described thus: qHTS Assay for Inhibitors of PDE-IV (AID 607; active means well fitted activation curve with a large enough effect in the main read-out, with a control signal flat, not every such curve was filed as active). A digest of the protocol:
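The readout is membrane depolarisation from a cAMP-sensing CNG channel, detected with a potential dye at ex 535/em 590. Cells were HEK293-derived (endogenous PDE-IV) at 1000 cells/well, titrated up to 22.9 uM final.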

For assay [3], the target named is Cytochrome P450 3A4 (Homo sapiens) (UniProt P08684). The assay can be described thus: qHTS Assay for Inhibitors and Substrates of Cytochrome P450 3A4 (AID 884). Further: nearly all actives have a fitted effect of over 50% in size. Further: potency means the concentration at half of the fitted maximal effect. A digest of the protocol:
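Luminescent readout of luciferin produced by CYP3A4 (20 nM) dealkylation of Luciferin-PPXE, 25 uM (its KM). NADPH-driven reaction ran 60 min at RT after 10 min compound preincubation; data scaled to 57 uM ketoconazole as 100% inhibition.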
A general note: Quantitative high-throughput screening tests each substance at several concentrations.

For assay [4] the target is unchanged. The assay can be described thus: qHTS Assay for Activators of Cytochrome P450 3A4 (AID 885). Further: nearly all actives have a fitted effect of over 65% in size. A digest of the protocol: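 Activators are scored by enhanced luminescence from CYP3A4 conversion of luciferin-PPXE (25uM, equal to KM) to luciferin, after 60 min at RT with an NADPH-regenerating system.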
The target in assay [5] is Cytochrome P450 2C19 (Homo sapiens) (UniProt P33261). The assay can be described thus: qHTS Assay for Inhibitors and Substrates of Cytochrome P450 2C19 (AID 899). Further: potency means the concentration at half of the fitted maximal effect; nearly all actives have a fitted effect of over 60% in size. A digest of the protocol:
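Luminescent read-out of luciferin formed from Luciferin-H EGE (10uM, equal to KM). Enzyme 5nM in 50mM KPO4; compound added, 10 min at 37C, then NADPH regenerating system for 60 min at 37C. Full inhibition defined by 57uM ketoconazole.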

Assay [6] addresses Cytochrome P450 2C9 (Homo sapiens) (UniProt P11712). The assay can be described thus: qHTS Assay for Inhibitors and Substrates of Cytochrome P450 2C9 (AID 883). Further: potency means the concentration at half of the fitted maximal effect; nearly all actives have a fitted effect of over 60% in size. A digest of the protocol:
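10nM CYP2C9 + 100uM Luciferin-H (=KM), 25mM KPO4; cpd 10 min 37C; NADPH regen, 60 min 37C; stop/detect with P450 Glo-Buffer 20 min; luminescence. Norm. to 57uM sulphaphenazole as full inhibition.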

Records with an inconclusive call do not appear. A call without a number means that no potency is given here. Activity calls are given as the source filed them. Unless noted, the call rests on the fitted dose curve; in most records, active means well fitted curve in the direction sought with a large enough effect; inconclusive means small, poorly fitted or top-dose-only effect, or another doubt; inactive means no such curve, though single readings can be large; an effect the other way counts as inactive or inconclusive.

Sequence of 3',5'-cyclic-AMP phosphodiesterase 4B (Homo sapiens) (Q07343 whole entry, looked up): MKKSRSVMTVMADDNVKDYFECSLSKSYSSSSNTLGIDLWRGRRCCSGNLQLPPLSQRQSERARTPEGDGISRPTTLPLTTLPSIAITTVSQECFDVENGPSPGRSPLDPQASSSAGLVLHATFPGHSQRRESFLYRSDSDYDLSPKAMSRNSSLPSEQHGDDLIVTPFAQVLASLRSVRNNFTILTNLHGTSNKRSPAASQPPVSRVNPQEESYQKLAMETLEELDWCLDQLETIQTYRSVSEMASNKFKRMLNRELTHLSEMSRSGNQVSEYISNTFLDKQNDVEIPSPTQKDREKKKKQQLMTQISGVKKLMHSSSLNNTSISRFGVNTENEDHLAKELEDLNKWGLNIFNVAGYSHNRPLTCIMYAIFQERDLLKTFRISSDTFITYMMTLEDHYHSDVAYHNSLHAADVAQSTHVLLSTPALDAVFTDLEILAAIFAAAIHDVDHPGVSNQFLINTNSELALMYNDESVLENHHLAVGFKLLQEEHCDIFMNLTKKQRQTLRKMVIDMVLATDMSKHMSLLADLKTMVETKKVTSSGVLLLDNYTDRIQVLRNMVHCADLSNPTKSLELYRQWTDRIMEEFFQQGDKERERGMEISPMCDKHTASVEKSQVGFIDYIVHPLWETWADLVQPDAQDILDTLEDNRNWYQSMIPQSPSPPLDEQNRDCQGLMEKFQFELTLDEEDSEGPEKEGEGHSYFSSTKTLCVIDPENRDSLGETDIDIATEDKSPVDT
Sequence of Cytochrome P450 2C9 (Homo sapiens) (P11712 whole entry, looked up): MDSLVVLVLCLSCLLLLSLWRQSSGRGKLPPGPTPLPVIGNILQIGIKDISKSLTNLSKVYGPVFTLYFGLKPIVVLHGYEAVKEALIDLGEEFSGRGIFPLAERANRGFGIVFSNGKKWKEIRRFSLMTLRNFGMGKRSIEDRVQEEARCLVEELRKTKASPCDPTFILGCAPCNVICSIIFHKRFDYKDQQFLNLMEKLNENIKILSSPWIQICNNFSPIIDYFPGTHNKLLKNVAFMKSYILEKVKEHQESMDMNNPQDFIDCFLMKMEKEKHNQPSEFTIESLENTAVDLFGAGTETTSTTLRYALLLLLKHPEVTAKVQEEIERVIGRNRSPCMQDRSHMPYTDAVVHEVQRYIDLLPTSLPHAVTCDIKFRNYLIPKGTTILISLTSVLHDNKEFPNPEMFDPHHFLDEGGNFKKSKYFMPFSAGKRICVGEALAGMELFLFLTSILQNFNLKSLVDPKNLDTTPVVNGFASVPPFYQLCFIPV
Sequence of Cytochrome P450 2C19 (Homo sapiens) (P33261 whole entry, looked up): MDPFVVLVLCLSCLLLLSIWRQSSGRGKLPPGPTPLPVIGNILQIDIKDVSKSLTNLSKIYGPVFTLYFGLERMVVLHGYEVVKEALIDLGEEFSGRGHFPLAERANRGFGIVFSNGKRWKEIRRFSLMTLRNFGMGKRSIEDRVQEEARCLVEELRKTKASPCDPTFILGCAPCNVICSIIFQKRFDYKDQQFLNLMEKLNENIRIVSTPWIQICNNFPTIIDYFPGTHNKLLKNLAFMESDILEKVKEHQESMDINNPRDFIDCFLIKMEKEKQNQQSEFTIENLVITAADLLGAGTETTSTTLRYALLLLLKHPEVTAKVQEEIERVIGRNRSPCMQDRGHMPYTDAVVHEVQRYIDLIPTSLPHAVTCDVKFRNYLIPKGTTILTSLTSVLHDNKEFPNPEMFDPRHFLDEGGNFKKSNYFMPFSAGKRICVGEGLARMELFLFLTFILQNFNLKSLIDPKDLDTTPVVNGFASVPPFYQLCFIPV
Sequence of Cytochrome P450 3A4 (Homo sapiens) (P08684 whole entry, looked up): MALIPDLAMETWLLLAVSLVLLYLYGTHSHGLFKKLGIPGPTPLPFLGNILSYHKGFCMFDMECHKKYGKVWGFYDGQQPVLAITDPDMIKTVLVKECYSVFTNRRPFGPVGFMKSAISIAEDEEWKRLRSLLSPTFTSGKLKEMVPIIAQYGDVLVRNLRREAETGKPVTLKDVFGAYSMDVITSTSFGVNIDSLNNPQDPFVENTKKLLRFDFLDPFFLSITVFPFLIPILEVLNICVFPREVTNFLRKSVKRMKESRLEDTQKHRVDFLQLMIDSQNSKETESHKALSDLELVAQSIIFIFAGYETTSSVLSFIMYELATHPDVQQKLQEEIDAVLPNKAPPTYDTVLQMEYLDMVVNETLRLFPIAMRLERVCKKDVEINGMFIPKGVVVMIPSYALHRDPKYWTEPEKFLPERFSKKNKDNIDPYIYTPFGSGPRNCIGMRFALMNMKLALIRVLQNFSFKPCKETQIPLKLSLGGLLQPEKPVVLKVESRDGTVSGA

On to `COC(=O)[C@@]1(Cc2ccc(OC)cc2)[C@H]2c3cc(C(=O)N(C)C)n(CCc4ccc(OC)c(Br)c4)c3C[C@H]2CN1C(=O)c1ccccc1`, for which the result in assay [1] and in assay [2] was inactive.
In the case of `COC(=O)[C@@]1(Cc2ccc(OC)cc2)[C@H]2c3cc(C(=O)N4CCCC4)n(Cc4nc5ccccc5[nH]4)c3C[C@H]2CN1C(=O)c1ccccc1`, the molecule was called inactive in assay [1] and in assay [2]. The Potency in assay [3] is 2 µM (active). For the same molecule, the Potency result in assay [4] was “inactive”.
In the case of `C=C(CC1([C@@H](NP(=O)(c2ccccc2)c2ccccc2)[C@H]2C[C@@H]2CCCC)CC1)c1ccccc1`, the result in assay [1] and in assay [2] was inactive. Further, the Potency in assay [3] was 1.58 µM (active). In addition, the Potency result in assay [4] was “inactive”.
Regarding `COC(=O)[C@@]1(Cc2ccc(OC)cc2)[C@H]2c3cc(C(=O)N4CCCC4)n(CCc4ccc(O)c(O)c4)c3C[C@H]2CN1C(=O)c1ccccc1`, the call in assay [1] and in assay [2] was inactive.
On to `COCCNC(=O)[C@H](C)[C@@H]1C[C@@]1(C)[C@@H](NC(=O)OCc1ccccc1)c1ccccc1`, for which the result in assay [1] and in assay [2] was inactive. The Potency in assay [3] was 7.94 µM (active); in assay [5], 3.16 µM (active). For the same molecule, the Potency result in assay [4] was “inactive”.
On to `COC(=O)[C@@]1(Cc2ccccc2)[C@H]2c3cc(C(=O)N4CCCC4)[nH]c3C[C@H]2CN1C(=O)c1ccccc1`, for which the molecule was called inactive in assay [1] and in assay [2]. The Potency in assay [6] is 0.794 µM (active); in assay [3], 2.51 µM (active); in assay [5], 0.501 µM (active). For the same molecule, the Potency entry in assay [4] is “inactive”.
On to `O=C(NCC1CC1)[C@H]1C[C@@H]1[C@H](NP(=O)(c1ccccc1)c1ccccc1)c1ccccc1`, for which the outcome in assay [1] and in assay [2] was inactive.
Regarding `COC(=O)[C@@]1(Cc2ccc(OC)cc2)[C@H]2c3cc(C(=O)N4CCCC4)n(Cc4ccccn4)c3C[C@H]2CN1C(=O)c1ccccc1`, the call in assay [1] and in assay [2] was inactive.
Regarding `COC(=O)[C@@]1(Cc2ccc(OC)cc2)[C@H]2c3cc(C(=O)N(C)C)n(Cc4nc5ccccc5[nH]4)c3C[C@H]2CN1C(=O)c1ccccc1`, the call in assay [1] and in assay [2] was inactive.
Regarding `Nc1ccccc1C#CCCCCO`, the result in assay [1] and in assay [2] was inactive.
As to `C[C@@H](C(=O)NCc1ccccc1)[C@H]1C[C@]1(C)[C@H](NC(=O)OCc1ccccc1)c1ccccc1`, the molecule was classed as inactive in assay [1] and in assay [2].
Regarding `COCCNC(=O)[C@H](C)[C@H]1C[C@]1(C)[C@H](NC(=O)OCc1ccccc1)c1ccccc1`, the molecule was called inactive in assay [1] and in assay [2]. Also, the Potency in assay [3] was 3.16 µM (active). Further, the Potency result in assay [4] is “inactive”.
On to `COC(=O)[C@@]1(Cc2ccccc2)[C@H]2c3cc(C(=O)N(C)C)n(Cc4ccc(O)c(OC)c4)c3C[C@H]2CN1C(=O)c1ccccc1`, for which the outcome in assay [1] and in assay [2] was inactive.
Consider `COC(=O)[C@@]1(Cc2ccccc2)[C@H]2c3cc(C(=O)N4CCCC4)n(CCN4CNCC4=O)c3C[C@H]2CN1C(=O)c1ccccc1`, for which the outcome in assay [1] and in assay [2] was inactive. In assay [6], the Potency was 2 µM (active). In addition, the Potency result in assay [4] was “inactive”.
Regarding `COC(=O)[C@@]1(Cc2ccccc2)[C@H]2c3cc(C(=O)N(C)C)n(Cc4cc(F)c(F)c(F)c4)c3C[C@H]2CN1C(=O)c1ccccc1`, the call in assay [1] and in assay [2] was inactive.
For `COC(=O)[C@@]1(Cc2ccc(F)cc2)[C@H]2c3cc(C(=O)N4CCCC4)n(CCc4c[nH]c5ccc(OC)cc45)c3C[C@H]2CN1C(=O)c1ccccc1`, the call in assay [1] and in assay [2] was inactive. For the same molecule, the Potency in assay [6] and in assay [5] was 7.94 µM (active) throughout. The Potency result in assay [4] is “inactive”.
Take `COC(=O)[C@@]1(Cc2ccc(F)cc2)[C@H]2c3cc(C(=O)N4CCCC4)n(Cc4cc(C)n(C)n4)c3C[C@H]2CN1C(=O)c1ccccc1`: the call in assay [1] and in assay [2] was inactive.
As to `COC(=O)[C@@]1(Cc2ccc(F)cc2)[C@H]2c3cc(C(=O)N(C)C)n(CCc4ccccn4)c3C[C@H]2CN1C(=O)c1ccccc1`, the molecule was called inactive in assay [1] and in assay [2].
As to `C[C@H](CO)NC(=O)[C@H](C)[C@@H]1C[C@@]1(C)[C@@H](NC(=O)OCc1ccccc1)c1ccccc1`, the molecule was called inactive in assay [1] and in assay [2]. Moreover, in assay [3], the Potency was 5.01 µM (active). Also, in assay [4], the Potency result is “inactive”.
For `COC(=O)N1[C@H](Cc2ccccc2)C=C[C@]1(C)C(=O)O`, in assay [1], the molecule was classed as inactive. Also, the Potency entry in assay [3] is “inactive”.
For `COC(=O)N1[C@H](C)C=C[C@]1(Cc1ccccc1)C(=O)OC`, in assay [1], the result was inactive. Besides, in assay [3], the Potency result was “inactive”.
With `CCCCCCN(C(=O)CCCCCN1C(=O)NC(c2ccc(-c3ccccc3)cc2)C(C(=O)OCc2ccccc2)=C1C)C(C(=O)NCCCC)c1ccc(O)c(C(=O)OC)c1` (stereo not given), the result in assay [1] was inactive. The Potency in assay [3] was 10 µM (active).
In the same order, the values of `COCCNC(=O)[C@@]1(Cc2ccccc2)C=C[C@@H](C)N1C(=O)OC` are “inactive” and “inactive”.
As for `COC(=O)N1CC=CC1(C)C(=O)NCC1CC1` (stereo not given), the call in assay [1] was inactive. In assay [3], the Potency entry was “inactive”.
As for `CCCCCCN(C(=O)CCCCCN1C(=O)NC(c2ccc(-c3ccccc3)cc2)C(C(=O)OCc2ccccc2)=C1C)C(C(=O)NCCCC)c1ccc(-c2ccccc2)cc1` (stereo not given), the outcome in assay [1] was inactive. Besides, the Potency entry in assay [3] is “inactive”.
